# Assay outcomes as filed in PubChem BioAssay.
# This is a sample that favours compounds with a hit; in the whole collection about 4.9% have one here.
# NALP1 inh = NALP1 inflammasome inhibitors in reconstituted yeast, colorimetric, S. cerevisiae, triplicate retest; hit rate 0.61% among 280,000; S. cerevisiae NALP1/ASC/caspase-1 growth, X-gal OD620, 72 h; inhibition, % at 10 µM; in the data active = inhibition mostly above about 24%, no sharp cut-off; inactive = mostly below about 32%
# TIM10 inh = growth inhibitors of isogenic TIM10 control yeast, primary screen, counter-screen for tim10-1 yeast inhibitor project, luminescence, uHTS | AID 463195, 2010 | S. cerevisiae TIM10 strain growth, BacTiter-Glo luminescence, 24 h | hit rate 1.4% among 330,000 | inhibition, % at 10 µM;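 active = inhibition of 40% or more at the single tested concentration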;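 note: wild-type TIM10 isogenic control strain grown at permissive 25 °C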
# tim23-1 inh = growth inhibitors of tim23-1 mutant yeast, primary screen, luminescence, uHTS; hit rate 1.3% among 330,000; inhibition, % at 20 µM; S. cerevisiae tim23-1 growth, BacTiter-Glo luminescence, 24 h; AID 463212, 2010;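 active = growth inhibition of the mutant yeast at or above 50%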;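 note: temperature-sensitive mutant grown at 25 °C; plate controls were DMSO-treated mutant yeast for no effect and medium wells lacking yeast for full effect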
# tim10-1 inh = growth inhibitors of tim10-1 mutant yeast, primary screen, luminescence, uHTS. S. cerevisiae tim10-1 ts strain growth, BacTiter-Glo, 24 h. inhibition, % at 20 µM. hit rate 2.2% among 330,000. AID 463190, 2010;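 active = inhibition of at least 40%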;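 note: mutant grown at 25 °C; 0% = DMSO wells with yeast and 100% = wells holding no yeast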
# NLRP3 yeast inh = NALP3 inflammasome inhibitors in reconstituted yeast, primary screen, luminescence, uHTS; hit rate 0.39% among 330,000; inhibition, % at 10 µM; Yeast reconstituted NLRP3/ASC/caspase-1, beta-gal luminescence, 24 h;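 active = inhibition of 50% or more; inactive = inhibition below 50%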;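 note: plate controls were induced DMSO wells for no effect and uninduced yeast grown without galactose for full effect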
# SKKanGAS inh = S. pyogenes SKKanGAS growth inhibitors in kanamycin, primary screen, streptokinase expression inhibitor project, SKKanGAS strain, BacTiter-Glo luminescence; inhibition, % at 7.5 µM; 6 h; hit rate 1.3% among 300,000; AID 1662, 2009;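 active = mean replicate score, as percent of positive control median, at least 50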;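 note: strain carries kanamycin resistance gene driven by streptokinase promoter and grows in 40 µg/ml kanamycin; loss of luminescence reflects streptokinase promoter inhibition or plain growth inhibition; 0% = median of DMSO wells and 100% = positive control at its reference dose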
# NALP3 confirm = NALP3 inhibitors retested in yeast, confirmation, luminescence, single concentration; yeast expressing human NALP3; hit rate 81% among 1,300; inhibition, % at 10 µM; shares compounds with NLRP3 yeast inh; AID 435006, 2010; in the data active = inhibition above about 48%
# Casp1 ASC ctr = CASP1-PYCARD signaling inhibition in yeast, confirmatory test, counterassay for NLRP3 inhibitor program, one-dose | hit rate 66% among 1,000 | yeast expressing Caspase-1-ASC, luminescence counter screen | inhibition, % at 10 µM | shares compounds with NLRP3 yeast inh | AID 488784, 2010
# NALP3 retest = NALP3 inhibitors in yeast, repeat test, confirmation, luminescence, single concentration, retest; shares compounds with NLRP3 yeast inh; yeast expressing human NALP3, luminescence read-out; inhibition, % at 10 µM; hit rate 53% among 1,000; AID 488794, 2010
# The depositor's hits bear a star; x = no result given. Cut-off read from the data, not from the text of the source, unless noted: active = inhibition above about 50%; inactive = the rest.
SMILES,NALP1 inh,TIM10 inh,tim23-1 inh,tim10-1 inh,NLRP3 yeast inh,SKKanGAS inh,NALP3 confirm,Casp1 ASC ctr,NALP3 retest
Cc1ccc(C)c(CSc2nnc(CCN)o2)c1,3,7,8,16,72*,6,80*,65*,72*
Cc1cccc2c1nc(-c1ccccc1)n1nnnc21,14,-3,9,18,-32,-15,x,x,x
COc1ccc(C(=O)/C=C/Nc2ccc(S(=O)(=O)Nc3cc(OC)nc(OC)n3)cc2)c(OC)c1,3,6,25,20,8,25,x,x,x
CCOc1ccccc1OCCCC(=O)ON=C(N)c1ccccc1,x,15,8,35,4,x,x,x,x
COc1ccc(-c2cc(-c3ccccc3)nc(SCC(=O)Nc3nccs3)c2C#N)cc1,19,-28,-11,15,18,13,x,x,x
CC(=O)NC(c1ccco1)c1ccc2cccnc2c1O (stereo unspecified),-5,-11,17,30,34,40,x,x,x
CC1(C(=O)OCc2cc(=O)n3cc(Br)ccc3n2)CC1(Cl)Cl (stereo unspecified),5,-1,41,24,64*,-3,72*,78*,64*
Cc1ccc(-c2c[nH]c(=S)n2-c2ccccc2F)cc1,-8,16,5,26,55*,5,38,x,x
COc1ccccc1CNc1ncccc1[N+](=O)[O-],24,6,1,-5,50*,9,48*,37,39
O=C(c1cc(-c2cccc(Cl)c2)on1)N1CCCC1,26,8,18,-15,59*,-1,77*,76*,64*
COc1ccc([N+](=O)[O-])cc1C1NN=C(c2ccccc2O)S1 (stereo unspecified),17,-1,-1,3,8,-3,x,x,x
Cc1ccccc1-n1ccnc1SCC(=O)NC1CCCC1,-1,3,23,23,17,-6,x,x,x
CC(=O)N(C)c1ccc(NC(=O)COc2ccc(Br)cc2C)cc1,29,5,32,35,28,-3,x,x,x
CCOc1cc(/C=C2/C(=O)ON=C2C)ccc1OCc1ccccc1,-2,21,33,30,17,-6,x,x,x
O=C(Nc1cccc(Cl)c1)C1=Cc2cc(Cl)ccc2OC1,8,28,-9,1,18,32,x,x,x
Cc1cc2c(cc1S(=O)(=O)NC1CCCCC1C)OCC(=O)N2 (stereo unspecified),13,9,24,27,11,4,x,x,x
Cc1ccc(NC(=O)CCS(=O)(=O)c2cc3[nH]c(=O)c(=O)[nH]c3cc2C)cc1,20,9,10,25,7,3,x,x,x
Fc1cccc(/C=N/Nc2nncc3ccccc23)c1,12,18,18,10,57*,7,63*,44,38
CCCc1ccc(-c2cc(NC(=O)CSc3n[nH]c(N)n3)n(-c3ccccc3)n2)cc1,-14,3,-2,14,-8,4,x,x,x
COc1ccccc1-c1oc2ccccc2c1C#CC(C)(C)O,x,0,39,-19,72*,x,59*,71*,60*
N#Cc1ccsc1NC(=O)c1ccc(Cl)c([N+](=O)[O-])c1,-16,9,10,7,78*,1,81*,x,x
Cc1ccc(S(=O)(=O)NCC(=O)OCCOc2ccccc2F)cc1,x,3,18,25,10,x,x,x,x
O=C(CSc1cccc2cccc(Cl)c12)NCc1cccs1,37,15,14,27,52*,-15,65*,45,31
Cc1[nH]c2c(C)cccc2c1CCNC(=O)C1CCCCC1C(=O)OCC(F)(F)F (stereo unspecified),6,14,27,22,72*,0,-7,x,x
O=C(Nc1ccc(F)cc1F)C1CCN(S(=O)(=O)c2cccnc2)CC1,0,-2,-7,4,12,5,x,x,x
SMILES,NALP1 inh,TIM10 inh,tim23-1 inh,tim10-1 inh,NLRP3 yeast inh,SKKanGAS inh,NALP3 confirm,Casp1 ASC ctr,NALP3 retest
Cc1cccc(NC(=O)c2cccc(S(=O)(=O)N3CCc4ccccc4C3)c2)n1,x,4,29,34,22,-5,x,x,x
CCn1c(=O)c(C(=O)NNC(=O)c2ccc(Cl)cc2Cl)c(O)c2ccccc21,12,14,34,-28,55*,75*,75*,21,25
Cc1cc(C)c2c(N)c(-c3nc4ccccc4[nH]3)sc2n1,-6,19,35,-1,50*,0,62*,37,41
COc1ccc(OCC(=O)Nc2ccccc2N2CCCCC2)cc1,3,18,7,1,25,6,x,x,x
O=C1c2cccc(O)c2C(=O)c2c(O)cccc21,76,27,44,22,60*,6,64*,x,x
c1nc(C2CCCCC2)cc2cc3c(cc12)OCO3,x,3,29,9,51*,x,54*,x,x
Cn1cccc1/C=C1\Cc2ccccc2C1=O,2,14,25,-21,54*,2,69*,x,x
O=S(=O)(c1ccc(Cl)cc1Cl)n1ccc2cccnc21,-10,-21,27,-14,73*,21,67*,65*,43
COc1ccc(N(C)S(=O)(=O)c2ccc3c(c2)CCN3C(=O)C2CC2)c(OC)c1,-24,-14,24,27,24,7,x,x,x
CCC1Nc2ncnc(N3CCN(c4ccccn4)CC3)c2N(Cc2ccc(Br)cc2)C1=O (stereo unspecified),x,8,31,-8,56*,x,70*,48,66*
O=C(COC(=O)C1C2CC3OC(=O)C1C3C2)Nc1cccc(C(F)(F)F)c1 (stereo unspecified),12,2,19,11,1,4,x,x,x
CC(C)N=C1NN=C(c2cccs2)CS1,11,11,16,-11,6,-1,x,x,x
CCSc1nnc(NC(=O)C2CCCCC2)s1,13,6,7,5,61*,5,79*,67*,61*
Cc1ccc(NC(=S)NNC(C)(C)C)cc1,30,2,-4,8,51*,5,43,61*,31
CCn1c(CCNC(=O)c2ccco2)nc2ccccc21,5,-23,-1,3,15,1,x,x,x
Cc1cc(C)nc(Sc2ncnc(N)c2[N+](=O)[O-])n1,-4,34,30,21,1,2,x,x,x
O=C(NCCS(=O)(=O)N1CCN(c2ccccc2F)CC1)c1cc(=O)c2ccccc2o1,7,10,7,19,8,1,x,x,x
